Assay [1] is described as follows: Viability qHTS for spleen associated tyrosine kinase inhibitor (SYKi) naive MV4-11 cells (AID 1963823). Further: nearly all actives have a fitted effect of over 40% in size. The method, boiled down: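 qHTS, SYK inhibitor-naive MV4-11; 500 cells/well; 72 hr compound exposure, 37 C; CellTiter-Glo added, 10 min RT; luminescence read.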
(qHTS replaces the single test concentration by a dilution series.)

Assay [2] is described as follows: Viability qHTS for spleen associated tyrosine kinase inhibitor (SYKi) drug resistant MV4-11 cells (AID 1963824). Further: nearly all actives have a fitted effect of over 35% in size. The method, boiled down: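 CellTiter-Glo luminescence, read 10 min after reagent addition, reports viability after a 72 hr compound exposure. Cells are an MV4-11 line made resistant to SYK inhibition, seeded at 500 per well onto compound-containing plates.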

Assay [3] can be described thus: Quantitative highthroughput screen to assess conditional lethalithy of NOMO1 cells grown in RPMI1640 with untreated serum (RPMI+s) (AID 1963876). Further: nearly all actives have a fitted effect of over 35% in size.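 On Viability: 100% = DMSO wells and 0% = empty wells without cells.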 The essentials: (§1)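 Each medium arm—HPLM with 10% dialyzed FBS, or RPMI1640 with 5 mM glucose and 10% untreated or dialyzed FBS—was screened against an 11-point, 3-fold compound titration for 48 h at 37 °C, with CellTiter-Glo luminescence as endpoint.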

A short description of assay [4]: Quantitative highthroughput screen to assess conditional lethalithy of NOMO1 cells grown in RPMI1640 with dialyzed fetal bovine serum (RPMI+ds) (AID 1963877). Further: nearly all actives have a fitted effect of over 30% in size.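 On Viability: series mostly up to about 46 µM; 100% = DMSO control wells and 0% = empty wells.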 The essentials: as §1
Assay [5] in a line: Quantitative highthroughput screen to assess conditional lethalithy of NOMO1 cells grown in Human Plasma-Like Medium with dialyzed fetal bovine serum (HPLM+ds) (AID 1963878). Further: nearly all actives have a fitted effect of over 35% in size.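 On Viability: 100% = DMSO wells and 0% = empty wells on each plate.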 The method, boiled down:
as §1

Assay [6] is described as follows: Quantitative highthroughput screen to assess conditional lethalithy of P12 Ichikawa cells grown in Human Plasma-Like Medium with dialyzed fetal bovine serum (HPLM+ds) (AID 1963879). Further: nearly all actives have a fitted effect of over 35% in size. On Viability: series mostly up to about 46 µM. The conditions noted are these: Potency: viability. The method, boiled down: as §1
A short description of assay [7]: Quantitative highthroughput screen to assess conditional lethalithy of P12 Ichikawa cells grown in RPMI1640 with dialyzed fetal bovine serum (RPMI+ds) (AID 1963880). Further: nearly all actives have a fitted effect of over 35% in size.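 On Viability: 100% = DMSO wells and 0% = empty wells on each plate.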 Conditions: Potency: P12-Ichikawa viability. The essentials: as §1
The nature of assay [8]: Quantitative highthroughput screen to assess conditional lethalithy of P12 Ichikawa cells grown in RPMI1640 with untreated serum (RPMI+s) (AID 1963881). Further: nearly all actives have a fitted effect of over 35% in size.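 On Viability: series mostly up to about 46 µM; 100% = DMSO wells and 0% = empty wells without cells.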 Conditions: Potency: viability. The method, boiled down: as §1
Assay [9] is described as follows: Quantitative highthroughput screen to assess conditional lethalithy of SEM cells grown in Human Plasma-Like Medium with dialyzed fetal bovine serum (HPLM+ds) (AID 1963882). Further: nearly all actives have a fitted effect of over 35% in size. On Viability: series mostly up to about 46 µM. The method, boiled down: as §1
Assay [10] in a line: Quantitative highthroughput screen to assess conditional lethalithy of SEM cells grown in RPMI1640 with unreated serum (RPMI+s) (AID 1963883). Further: nearly all actives have a fitted effect of over 35% in size.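 On Viability: 100% = DMSO wells and 0% = empty wells without cells.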 The method, boiled down: as §1
Assay [11] is described as follows: Quantitative highthroughput screen to assess conditional lethalithy of SEM cells grown in RPMI1640 with dialyzed fetal bovine serum (RPMI+ds) (AID 1963884). Further: nearly all actives have a fitted effect of over 35% in size.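 On Viability: series mostly up to about 46 µM; 100% = DMSO control wells and 0% = empty wells without cells.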 The essentials: as §1
Assay [12] can be described thus: Cellular viability qHTS for adrenocortical cancer (ACC) cell line SW-13 (AID 1963989). Further: nearly all actives have a fitted effect of over 65% in size.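 On activity (max response): cells grown in serum-free medium with ITS supplement; on the % scale 0 is the no-effect control and ±100 the full control effect.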 Conditions: SW-13 ACC cells viability, CellTiter-Glo, 48 h; activity (max response): hits give low values. The essentials:
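Viability was read as CellTiter-Glo luminescence after 48 h compound treatment (up to 46 uM final) of SW-13 cells grown serum-free; titration curves were fit with a four-parameter logistic model to give IC50 and efficacy.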

The nature of assay [13]: Cellular viability qHTS for adrenocortical cancer (ACC) cell line NCI-H295R (AID 1963990). Further: nearly all actives have a fitted effect of over 60% in size.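 On activity change, negative = viability loss: 0% = DMSO only wells and -100% = full killing with cytotoxic reference compound.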 The essentials: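 CellTiter-Glo ATP luminescence, read 48 h after compound addition, measured viability of NCI-H295R adrenocortical cells grown serum-free with ITS. Final concentrations spanned up to 46 uM. Data normalized to DMSO and doxorubicin, fitted for IC50 and maximal response.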

Values joined by “and” are separate entries in the source; they are usually repeats but may differ in a detail not shown here. Equal values may be shown once. Results filed as inconclusive are left out. Values without a mark were called inactive. Active and inactive are the calls of the source. The call rests on the fitted dose curve; in most records, active means well fitted curve in the direction sought with a large enough effect; inconclusive means small, poorly fitted or top-dose-only effect, or another doubt; inactive means no such curve, though single readings can be large; an effect the other way counts as inactive or inconclusive.
Potency means the concentration at half of the fitted maximal effect.

Regarding `N#Cc1cc(NC(=O)Nc2nnc(-c3ccncc3)s2)ccc1-c1cn[nH]c1`, the Potency entry in [1], in assay [2], in assay [3], in assay [4], in assay [5] and in assay [6] was “inactive” each time. The Potency result in [7], in assay [8], in assay [9], in [10], in assay [11] and in assay [13] was “inactive” throughout. Further, in [12], the activity (max response) is 13.8%.

As for `CC(C)(C#N)c1cc(Cn2cncn2)cc(C(C)(C)C#N)c1`, the Potency result in [1], in assay [2], in [3], in [4], in assay [5] and in [6] was “inactive” throughout. For the same compound, the Potency entry in [7], in assay [8], in [9], in assay [10], in assay [11] and in assay [13] was “inactive” throughout. Also, the activity (max response) in assay [12] is 5.22%.

For `Nc1ncnc2nc(-c3ccc(N4CCOCC4)nc3)cc(-c3cccc(Br)c3)c12`, the Potency in assay [1] was 4.68 µM (active); in assay [2], 8.33 µM (active). Also, the Potency result in [3], in assay [4], in [5], in [6], in assay [7] and in assay [8] was “inactive” each time. For the same compound, the Potency entry in [9], in [10], in [11] and in assay [13] was “inactive” each time. Besides, the activity (max response) in assay [12] was -17.8%.

Turning to `COc1cccc(OC)c1-c1cc(C(=O)NC2(C(=O)O)C3CC4CC(C3)CC2C4)nn1-c1ccnc2cc(Cl)ccc12` (stereo unspecified), the Potency in assay [1] was 9.34 µM (active); in assay [2] it was 5.9 µM (active). Besides, the Potency entry in [3], in assay [4], in assay [5], in assay [6], in assay [7] and in assay [8] was “inactive” each time. In addition, the Potency entry in assay [9], in assay [10], in assay [11] and in [13] was “inactive” throughout. Besides, the activity (max response) in assay [12] is -4.12%.

Consider `CNC1CCC(N(Cc2cccc(-c3ccncc3)c2)C(=O)c2sc3ccccc3c2Cl)CC1` (stereo unspecified), for which the Potency in [1] was 7.31 µM (active) and 5.25 µM (active); in assay [2], 5.8 µM (active) and 5.25 µM (active); in [3], 3.32 µM (active); in [4] it was 16.6 µM (active); in assay [5] it was 1.48 µM (active); in assay [6], 1.18 µM (active). The Potency in assay [7] was 1.66 µM (active); in [8], 2.09 µM (active); in assay [9], 1.32 µM (active); in assay [10], 372 nM (active); in assay [11] it was 833 nM (active); in assay [12] it was 10 µM (active). Also, in assay [13], the Potency is 6.31 µM (active).

On to `O=C(CCCCCCC(=O)Nc1ccc([C@H]2O[C@@H](CSc3nc(-c4ccccc4)c(-c4ccccc4)o3)C[C@@H](c3ccc(CO)cc3)O2)cc1)NO`, for which the Potency in assay [1] is 16.4 µM (active); in assay [2] it was 18.4 µM (active); in [3] it was 9.35 µM (active); in [4] it was 9.35 µM (active); in [5], 8.33 µM (active); in [6], 4.69 µM (active). The Potency in [7] is 3.32 µM (active); in assay [8], 4.69 µM (active); in assay [9], 7.43 µM (active); in assay [10], 7430 nM (active); in assay [11], 6620 nM (active). The activity (max response) in assay [12] is -9.54%. Besides, the activity change, negative = viability loss in assay [13] is -23.6% [at 9.17 µM].

`O=C(NCc1ccccc1)c1csc(Nc2ccncn2)n1`: the Potency in assay [1] is 4.68 µM (active); in [2] it was 4.17 µM (active) and 20.6 µM (active); in assay [3], 3.32 µM (active); in assay [4], 3.72 µM (active); in [5], 2.35 µM (active); in assay [6], 6.62 µM (active). Moreover, the Potency in assay [7] is 3.72 µM (active); in [8], 3.32 µM (active); in [9] it was 1.66 µM (active); in [10], 833 nM (active); in assay [11], 1660 nM (active); in assay [12], 25.1 µM (active). Further, the Potency in assay [13] is 31.6 µM (active).

Regarding `O=C(CCCCCCC(=O)Nc1cccnc1)NO`, the Potency in assay [1] was 3.32 µM (active); in assay [2], 3.72 µM (active); in assay [3], 20.9 µM (active); in assay [4] it was 20.9 µM (active); in assay [5] it was 18.7 µM (active); in [6] it was 7.43 µM (active). Besides, the Potency in assay [7] is 7.43 µM (active); in [8] it was 8.33 µM (active); in assay [9] it was 8.33 µM (active); in assay [10] it was 8330 nM (active); in [11], 6620 nM (active); in assay [12] it was 12.6 µM (active). In addition, in assay [13], the Potency was 4.47 µM (active).

With `Nc1cc(C(F)(F)F)c(-c2cc(N3CCOCC3)nc(N3CCOCC3)n2)cn1`, the Potency in assay [1] was 2.06 µM (active) and 1.86 µM (active); in [2], 1.46 µM (active) and 2.09 µM (active); in assay [3], 1.87 µM (active); in assay [4] it was 1.87 µM (active); in assay [5], 1.18 µM (active); in assay [6], 1.32 µM (active). The Potency was 1.32 µM (active) in assay [7]; 1.66 µM (active) in [8]; 0.935 µM (active) in assay [9]; 1050 nM (active) in [10]; 833 nM (active) in assay [11]; 2 µM (active) in assay [12]. The Potency in assay [13] is 3.16 µM (active).

Consider `O=C(/C=C\n1cnc(-c2cc(C(F)(F)F)cc(C(F)(F)F)c2)n1)NNc1cnccn1`, for which the Potency is 0.833 µM (active) in [1]; 1.18 µM (active) in assay [2]; 1.05 µM (active) in assay [3]; 0.933 µM (active) in assay [4]; 0.831 µM (active) in [5]; 0.588 µM (active) in assay [6]. The Potency is 0.588 µM (active) in assay [7]; 0.524 µM (active) in [8]; 0.741 µM (active) in assay [9]; 588 nM (active) in assay [10]; 741 nM (active) in assay [11]; 12.6 µM (active) in assay [12]. Further, in [13], the Potency was 2.24 µM (active).

Regarding `CC(C)c1cnn2c(NCc3ccccc3)cc(N[C@@H](CO)[C@H](O)CO)nc12`, the Potency in assay [1] was 1.03 µM (active) and 332 nM (active); in [2], 820 nM (active) and 263 nM (active); in assay [3], 0.743 µM (active); in [4] it was 0.743 µM (active); in [5] it was 0.662 µM (active); in [6], 1.32 µM (active). Moreover, the Potency was 1.18 µM (active) in [7]; 1.05 µM (active) in [8]; 0.743 µM (active) in assay [9]; 590 nM (active) in assay [10]; 743 nM (active) in assay [11]; 0.891 µM (active) in assay [12]. For the same compound, in [13], the Potency was 0.631 µM (active).

With `CC(C)(C)OC(=O)Nc1ccc(-c2cc(C(=O)NCCCCCCC(=O)NO)no2)cc1`, the Potency in assay [1] was 1.48 µM (active); in [2] it was 1.48 µM (active); in assay [3] it was 8.33 µM (active); in assay [4], 9.35 µM (active); in [5], 8.33 µM (active); in [6], 2.64 µM (active). Further, the Potency was 1.05 µM (active) in [7]; 2.35 µM (active) in assay [8]; 3.72 µM (active) in [9]; 1480 nM (active) in assay [10]; 1320 nM (active) in assay [11]; 15.8 µM (active) in assay [12]. The Potency in assay [13] was 2.82 µM (active).

The values are drawn from PubChem BioAssay (NCATS).
